# According to PubChem BioAssay (Tox21):
# Values joined by “and” are separate entries in the source; they are usually repeats but may differ in a detail not shown here. Equal values may be shown once. Records with an inconclusive call do not appear. Entries that show only a call come without a potency. A structure can be active in one record and inactive in another. Active and inactive are the calls of the source. Unless noted, the call rests on the fitted dose curve; in most records, active means well fitted curve in the direction sought with a large enough effect in the repeat runs; inconclusive means weak or mixed curves; inactive means no such curve, though single readings can be large; an effect the other way counts as inactive or inconclusive.
# Experiments:
# [1] = qHTS assay for small molecules that induce genotoxicity in human embryonic kidney cells expressing luciferase-tagged ATAD5 (AID 651632); further: nearly all actives have a fitted effect of over 15% in size
# How it was run: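 Reporter cells (HEK293T) express luciferase-tagged ATAD5, a protein that accumulates after DNA damage. Treat 16 hr at 37C/5% CO2, add Amplite, wait 30 min at RT, and read luminescence.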
# [2] = qHTS assay for small molecule agonists of the p53 signaling pathway - cell viability (AID 651633; calls by dose curve; further: nearly all actives have a fitted effect of over 30% in size; further: potency means the concentration at half of the fitted maximal effect)
# How it was run: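 Viability counter-read: CellTiter-Glo luminescence (30 min, room temperature) in the same p53RE-bla plates. These plates had been exposed to compounds for 16 h at 37 C.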
# [3] = qHTS assay for small molecules that induce genotoxicity in human embryonic kidney cells expressing luciferase-tagged ATAD5 - cell viability (AID 651634; calls by dose curve; further: nearly all actives have a fitted effect of over 25% in size; further: potency means the concentration at half of the fitted maximal effect)
# How it was run: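 Seeding of 2,000 HEK293T ATAD5-luciferase cells per well preceded pin-tool compound transfer. Plates sat 15.5 hr at 37C under 5% CO2, then fluorescence was read after 30 min with CellTiter-Fluor.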
# [4] = qHTS assay for small molecule disruptors of the mitochondrial membrane potential - cell viability (AID 720634; calls by dose curve; further: nearly all actives have a fitted effect of over 20% in size; further: potency means the concentration at half of the fitted maximal effect)
# How it was run: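 Measuring cytotoxicity alongside mitochondrial potential, the screen quantified ATP by luminescence in HepG2 cells after 1 hr compound incubation and a 30 min room-temperature CellTiter-Glo step.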
# [5] = qHTS assay for small molecule disruptors of the mitochondrial membrane potential (AID 720635); further: potency means the concentration at half of the fitted maximal effect
# How it was run: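 Mitochondrial membrane potential tracked with Mito-MPS dye, red aggregates (ex 540/em 590 nm) against green monomers (ex 490/em 535 nm). Compound treatment 1 hr at 37C, dye 30 min in HepG2.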
# [6] = qHTS assay to test for compound auto fluorescence at 590 nm (red) in HepG2 cells (AID 720674)
# How it was run: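 Red autofluorescence (Ex/Em 540/590 nm, Rose Bengal sodium equivalents) was measured in HepG2 cells, 2,000 per well in MEM plus 10% FBS, plated overnight at 37 C. Readings were taken 1 hr after adding 23 nL compound or DMSO, at 37 C and 5% CO2.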
# [7] = qHTS assay to test for compound auto fluorescence at 535 nm (green) in HepG2 cells (AID 720675); further: potency means the concentration at half of the fitted maximal effect
# [8] = qHTS assay to test for compound auto fluorescence at 460 nm (blue) in HEK293 cells (AID 720678)
# How it was run: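 Cells were seeded and left to adhere for 4-5 hr at 37C. Compounds were then pin-transferred. After an overnight incubation at 37C under 5% CO2, intrinsic fluorescence at 405/460 nm was measured and referenced to triamterene.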
# [9] = qHTS assay to test for compound auto fluorescence at 590 nm (red) in HEK293 cells (AID 720679)
# How it was run: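 Each well held 2,000 HEK293 cells in medium containing 10% dialyzed FBS. Following 4-5 hr attachment at 37C, 23 nL test compound or DMSO was added; plates sat overnight, and red fluorescence (540/590nm) was recorded.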
# [10] = qHTS assay for small molecule agonists of the p53 signaling pathway (AID 651631; calls by dose curve; further: nearly all actives have a fitted effect of over 15% in size)
# How it was run: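 Beta-lactamase reporter activity under p53 response elements was quantified in HCT-116 cells by FRET fluorescence, following 16 h incubation with test compounds at 37 °C and 2 h substrate development at room temperature.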
Structure (SMILES),Potency [1],Potency [2],Potency [3],Potency [4],Potency [5],outcome [6],Potency [7],Potency [8],outcome [9],Potency [10],activation [1],"fluorescence, relative to Rose Bengal [6]","fluorescence, % of fluorescein control [7]","fluorescence, % of triamterene [8]","fluorescence, % of fluorescent control [9]"
COc1ccc2[nH]cc(CCN(C(C)C)C(C)C)c2c1,inactive,inactive,inactive,inactive,inactive,inactive,inactive,inactive,inactive,–,–,–,–,–,–
CC1CN1 (centres undefined),–,inactive,–,inactive,inactive,inactive,inactive,inactive,inactive,inactive,–,–,–,–,–
O=S(=O)(O)F,inactive,inactive,inactive,inactive,inactive,inactive,inactive,inactive,inactive,–,–,–,–,–,–
ClC1(Cl)C2(Cl)C3(Cl)C4(Cl)C(Cl)(Cl)C5(Cl)C3(Cl)C1(Cl)C5(Cl)C24Cl (centres undefined),inactive,inactive,inactive,inactive,–,inactive,inactive,inactive,inactive,–,–,–,–,–,–
ClSC(Cl)(Cl)Cl,inactive,inactive,inactive,inactive,inactive,–,inactive,inactive,inactive,–,–,–,–,–,–
CCn1cc[n+](C)c1 (tested in a mixture with another compound),inactive,inactive,inactive,inactive,inactive,inactive,inactive,inactive,inactive,–,–,–,–,–,–
CCN(CC)C(=S)S,inactive,inactive,inactive,inactive,2.98 µM (active) and inactive,inactive,inactive,inactive,inactive,–,–,–,–,–,–
O=C(O)CCCCCCNC1c2ccccc2CCc2ccccc21,inactive,inactive,inactive,inactive,inactive,–,inactive,inactive,inactive,–,–,–,–,–,–
N#CC(C#N)=NNc1cccc(Cl)c1,inactive,864 nM (active),7.7 µM (active),inactive,0.109 µM (active),inactive,inactive,inactive,inactive,–,–,–,–,–,–
C=CC(=O)[O][Sn]([CH2]CCC)([CH2]CCC)[CH2]CCC,inactive,864 nM (active),1.09 µM (active),1.93 µM (active),0.0863 µM (active),inactive,inactive,inactive,inactive,–,–,–,–,–,–
CC(=O)[O][Pb]([c]1ccccc1)([c]1ccccc1)[c]1ccccc1,inactive,2730 nM (active),0.686 µM (active),30.6 µM (active),1.09 µM (active),inactive,inactive,inactive,inactive,–,–,–,–,–,–
S=C=Nc1ccccc1,inactive,inactive,inactive,inactive,28.2 µM (active),inactive,inactive,inactive,inactive,–,–,–,–,–,–
CNC(=O)CSP(=O)(OC)OC,inactive,inactive,inactive,inactive,inactive,inactive,inactive,inactive,inactive,–,–,–,–,–,–
CCCN,inactive,inactive,inactive,inactive,inactive,inactive,inactive,inactive,inactive,–,–,–,–,–,–
Nc1nc(N)c(N)c(N)n1,inactive,inactive,inactive,inactive,8.68 µM (active),–,31.6 µM (active),–,inactive,–,–,–,–,–,–
ClC(Cl)C(Cl)(Cl)Cl,inactive,inactive,inactive,inactive,inactive,–,inactive,inactive,inactive,–,–,–,–,–,–
CCCCCCCCCCCCCCn1cc[n+](C)c1,inactive,43.4 µM (active) and 67.8 µM (active) and inactive,–,54.6 µM (active) and inactive,10.7 µM (active) and 34.3 µM (active),inactive,inactive,inactive,inactive,–,–,–,–,–,–
Cc1ccn2nc(S(=O)(=O)Nc3c(F)cccc3F)nc2n1,inactive,inactive,inactive,inactive,–,inactive,inactive,inactive,inactive,–,–,–,–,–,–
Nc1c(Cl)c(Cl)c(Cl)c(Cl)c1Cl,inactive,inactive,inactive,–,–,inactive,inactive,inactive,inactive,–,–,–,–,–,–
CCC[CH2][Sn]([CH2]CCC)([CH2]CCC)[O][Sn]([CH2]CCC)([CH2]CCC)[CH2]CCC,–,533 nM (active),–,1.68 µM (active),0.0752 µM (active),–,–,–,–,–,-11.2% [at 8.08 µM] (inactive),-0.33% [at 3.72 µM] (inactive),-0.0029% [at 3.72 µM] (inactive),-0.1% [at 3.72 µM] (inactive),-0.182% [at 3.72 µM] (inactive)
O=c1[nH]c(Cl)c(Cl)cc1Cl,inactive,inactive,–,inactive,54.5 µM (active),inactive,inactive,inactive,inactive,–,–,–,–,–,–
CC(C)C(Br)C(=O)NC(N)=O (centres undefined),inactive,inactive,inactive,–,–,inactive,inactive,inactive,inactive,–,–,–,–,–,–
CC(C)C(Nc1ccc(C(F)(F)F)cc1Cl)C(=O)OC(C#N)c1cccc(Oc2ccccc2)c1 (centres undefined),inactive,inactive,–,inactive,49 µM (active),inactive,inactive,inactive,inactive,–,–,–,–,–,–
C=C(C)C(=O)[O][Sn]([CH2]CCC)([CH2]CCC)[CH2]CCC,inactive,611 nM (active),–,3.86 µM (active),0.0611 µM (active),inactive,inactive,inactive,inactive,–,–,–,–,–,–
